In all, about 420,000 compounds went through this assay and about 50,000 (12%) were called active. Entries that show only a call come without a potency. About 26% were inconclusive and are not listed. The sample holds actives, similar compounds and a random draw of the others, so the mix is not that of the screen. Calls come from the whole dose curve; as a rule, active = well fitted inhibition curve with a large enough effect; inconclusive = small, poorly fitted or top-dose-only effect; inactive = flat fitted curve, though single readings scatter.
Test: qHTS for Inhibitors of human tyrosyl-DNA phosphodiesterase 1 (TDP1): qHTS in cells in presence of CPT; note: nearly all actives have a fitted effect of over 55% in size
Details: chicken DT40 Tdp1-/-;hTDP1 cells + 20 nM CPT, ATP luminescence, 48 h; series mostly up to 46.2 µM
Text: Human tyrosyl-DNA phosphodiesterase 1 (TDP1) is a novel repair gene, and we propose to use it as a new target for anticancer drug development. TDP1 is not an essential protein, but under treatment with topoisomerase I poison (camptothecin: CPT), TDP1 works as a critical factor for cell survival. To directly identify novel TDP1 inhibitors active in a cellular environment, we have knocked-out the Tdp1 gene in chicken DT40 cells (Tdp1-/-) and generated a complemented counterpart cells that contains a stable transfection of the human TDP1 gene (Tdp1-/-;hTDP1 cells). For the primary screen, Tdp1-/-;hTDP1 cells will be exposed to small molecules in the presence or absence of CPT, and their growth kinetics will be evaluated after 48 hours by measuring ATP activity. […] The hit compounds will then be evaluated in the presence or absence of CPT using Tdp1-/- cells. […] In tertiary assays, biochemical gel-based assays will be used to assess whether the hit compounds specifically target TDP1. To this end, we have screened this cell line against the MLSMR in two primary screens. In one screen we add CPT and in the other we screen in the absence of CPT; this AID represents the screen where CPT was present. NIH Chemical Genomics Center [NCGC] NIH Molecular Libraries Probe Centers Network [MLPCN] MLPCN Grant: MH095538 Assay Submitter (PI): Yves Pommier, NCI
DT40-hTDP1 cells with 20 nM Camptothecin (add 20 microL of 1 mM CPT stock in 1 L of cell culture medium) were dispensed at 400 cells/5microL/well in tissue culture treated 1536-well white wall/solid bottom assay plates (Greiner Bio-One North America, NC, U.S.A.) using a Multidrop Combi 8 channel dispenser (Thermo Fisher, Waltham, MA, USA). 23 nL compounds and controls were transferred using the pin tool (Kalypsys, San Diego, CA, USA) to the assay plates. The assay plates were then incubated at 37 masculineC for a minimum 48 hr. Three microL of Cell Titer Glo solution was added to the plates and incubated at RT in dark for 30 min. Luminescence was read using ViewLux (Perkin Elmer) with 1 sec exposure slow speed, high gain and 2x binning.
Potency is the fitted concentration of half-maximal effect.

SMILES	Potency	activity change, negative = growth inhibition
C=CCn1cc(C(=O)NCc2ccc(Cl)cc2)c(=O)c2cc(S(=O)(=O)N(CC)CC)ccc21	20.6 µM (active)	–
CC1(C)Cc2c(cnn2-c2cccc(F)c2)C(NC(=O)c2cc[n+]([O-])cc2)C1 (configuration not stated)	inactive	–
O=C(CN1C(=O)NC2(CCCCCC2)C1=O)NCc1ccc(F)cc1	inactive	–
Cc1ccc(S(=O)(=O)NC[C@H]2O[C@@H](n3cnc4c(N)ncnc43)[C@H](O)[C@@H]2O)s1	inactive	–
COc1ccc2oc(=O)c(C(=O)N3CCN(c4ccccc4F)CC3)cc2c1	inactive	–
C[C@@H]1O[C@@H](OC[C@H]2O[C@@H](Oc3c(-c4ccc(O)cc4)oc4cc(O)cc(O)c4c3=O)[C@H](O)[C@@H](O)[C@@H]2O)[C@H](O)[C@H](O)[C@H]1O	inactive	–
COc1ccccc1OCc1ccc(C(=O)N2CCN(C)CC2)o1	inactive	–
CCCCc1ccc(NS(=O)(=O)c2cccc(C(=O)N3CCCN(C)CC3)c2)cc1	23.1 µM (active)	–
CN(Cc1ccccc1)C(=O)c1cccc(C(=O)N(C)Cc2ccccc2)c1	inactive	–
COCCOC1CCN(C(=O)c2ccc(OC)c(OC3CCN(C(C)C)CC3)c2)CC1	inactive	–
COc1ccc(C2NC(=S)NC3=C2CCc2ccccc23)cc1OC (configuration not stated)	inactive	–
COCCNC(=O)CN(Cc1ccco1)C(=O)CCC(=O)Nc1nccs1	inactive	–
Cc1ccc(-n2cc(CN(C)Cc3nccn3C)c(-c3cccc(C)c3)n2)cc1	20.6 µM (active)	–
CCN(CC)C(=O)C1=C(C)N(Cc2ccc(F)cc2)C(=O)C(CC(=O)NCc2cccc3ccccc23)C1 (configuration not stated)	inactive	–
O=C(Nc1ccc(C(=O)O)c(O)c1)c1ccccc1	inactive	–
Cc1ccc(S(=O)(=O)N2CCC(=O)N([C@H](COCc3ccccc3)C(C)C)CC2)cc1	inactive	–
COc1cc(=O)n2c(c1C(=O)NC(C)c1ccco1)CCN(Cc1cc(C)cc(C)c1)CC2 (configuration not stated)	–	-2.45% [at 9.04 µM] (inactive)
Nc1ncc(-c2cc3ccccc3oc2=O)s1	inactive	–
C[C@H](CO)N1C[C@H](C)[C@@H](CN(C)C(=O)C2CCCCC2)OCc2cnnn2CCCC1=O	inactive	–
N#CC1=C(N)Oc2cc(N)ccc2C1c1ccccc1 (configuration not stated)	23.1 µM (active)	–
COc1cccc(CSc2nc3nc(C)cc(C)n3n2)c1	inactive	–
Cc1c(NC(=O)COC(=O)/C=C/c2cccc(F)c2)c(=O)n(-c2ccccc2)n1C	inactive	–
O=C(COc1cccc(Cl)c1)NCc1ccccc1	inactive	–
CC(=O)Nc1ccc(S(=O)(=O)N(C)CC(=O)NCCC2=CCCCC2)cc1	inactive	–
O=C(NCCc1ccccn1)c1cc(-c2ccc(Cl)cc2)nc2ccccc12	13 µM (active)	–

SMILES	Potency	activity change, negative = growth inhibition
Cc1[nH]c2ccccc2c1C(=O)C(C)Sc1nnc(C2CC2)o1 (configuration not stated)	inactive	–
Nc1c(C(=O)OCC(=O)Nc2ccc(OC(F)F)cc2)[nH]c(=O)[nH]c1=O	inactive	–
CN(C(=O)COC(=O)c1cc(=O)[nH]c2ccccc12)C1CCCCC1	inactive	–
CC1(C2CC2)NC(=O)N(CC(=O)N2CCN(c3ccccc3F)CC2)C1=O (configuration not stated)	inactive	–
Cc1cc(NC(=O)CSCc2nc(-c3cccc(Cl)c3)oc2C)no1	inactive	–
CCOC(=O)c1c(CN(C)C)n(-c2ccccc2)c2cc(Br)c(O)cc12	inactive	–
CCCN(CCC)C(=O)C(Cc1ccccc1)NS(=O)(=O)c1ccc2c(c1)c(=O)n(C)c(=O)n2C (configuration not stated)	inactive	–
COC(=O)c1cccc(-n2[nH]nnc2=S)c1	inactive	–
CCCCN(C(=O)C1=NN(c2cc(C)ccc2C)C(=O)CC1)c1c(N)n(CCC)c(=O)[nH]c1=O	inactive	–
Cc1ccc(Cn2c(C)nc3c(c2=O)c2nc4ccccc4nc2n3Cc2ccco2)cc1	25.9 µM (active)	–
CN(C(=O)COC(=O)CCCc1c[nH]c2ccccc12)c1c(N)n(Cc2ccccc2)c(=O)[nH]c1=O	inactive	–
Cc1ccccc1CNC(=O)Cn1c(C)c2cnn(-c3ccccc3)c(=O)c2c1C	inactive	–
O=C(COC(=O)c1ccc([N+](=O)[O-])o1)NC12CC3CC(CC(C3)C1)C2	inactive	–
COc1ccc(-c2nc3c(c(SCC(=O)Nc4ccc(C(=O)O)cc4)n2)Cc2ccccc2O3)cc1	inactive	–
CCOc1cccc(-n2nnnc2-c2ccc(OC)cc2)c1	2.91 µM (active)	–
CCC(=O)N1CCc2cc(S(=O)(=O)NCCC(=O)Nc3cccc(C)c3C)ccc21	inactive	–
CC(C)CC(=O)N1CCN(Cc2ccccc2Br)CC1	inactive	–
COc1ccc(S(=O)(=O)NNC(=O)Nc2ccc(C)cc2)c(OC)c1	inactive	–
Cc1ccc(S(=O)(=O)N[C@@H](Cc2ccccc2)C(=O)N2CCC(C(=O)N[C@H](C(=O)O)C(C)O)CC2)cc1 (some centres not stated)	inactive	–
O=C1c2ccccc2C(=O)N1c1cccc2ccccc12	inactive	–
FC(F)(F)c1nnc2ccc(N3CCN(c4ccccc4)CC3)nn12	inactive	–
CCC(C)N(c1ccc(/C=C/c2ccnc3ccccc23)cc1)C(C)CC (configuration not stated)	7.08 µM (active)	–
Cc1c(S(=O)(=O)NC(C)c2ccccc2)c(=O)n(C)c(=O)n1C (configuration not stated)	inactive	–
CSCCC(Nc1ccc(S(=O)(=O)N2CCOCC2)cc1[N+](=O)[O-])C(=O)OCC(=O)N(C(C)C)C(C)C (configuration not stated)	inactive	–
COc1ccc(NC(=O)CN(C)C(=O)c2cc(C3CC3)nn2-c2ccccc2)cc1	inactive	–

SMILES	Potency	activity change, negative = growth inhibition
CCOC(=O)c1c(-c2ccccc2)oc2ccc(OCC(=O)NN)cc12	inactive	–
CCOc1cc(C)ccc1OCc1nnc(SCC(=O)Nc2cccc(C(=O)O)c2)n1-c1ccccc1	inactive	–
CC1CC1C(=O)OCC(=O)Nc1cccc(F)c1 (configuration not stated)	inactive	–
CCN(CC(=O)Nc1c(F)cccc1F)C(=O)c1cnc(C)cn1	inactive	–
COc1ccccc1C(=O)NCCC(=O)NC1=NCCS1	inactive	–
COc1ccc(NS(=O)(=O)c2ccc(NC(=O)c3ccc(N(C)S(C)(=O)=O)cc3)cc2)cc1	8.2 µM (active)	–
CCCn1nc(NS(=O)(=O)c2ccc(F)cc2)c2cc3ccccc3nc21	inactive	–
O=C(NCCS(=O)(=O)N1CCN(c2ccccc2)CC1)c1cc(=O)c2ccccc2o1	inactive	–
Cc1noc(NS(=O)(=O)c2ccc(NC(=O)c3oc4ccc(F)cc4c3C)cc2)c1C	inactive	–
CS(=O)(=O)N(Cc1ccccc1Cl)c1ccc(C(=O)NCc2cccnc2)cc1	23.1 µM (active)	–
NC(=O)c1nnsc1-c1ccc(-c2snnc2C(N)=O)cc1	inactive	–
COc1cc(NC(=O)c2cccs2)ccc1NC(=O)c1ccccc1Cl	inactive	–
CCN(C(=O)CSc1nnc(-c2ccc(OC(F)F)cc2)n1N)C1CCS(=O)(=O)C1 (configuration not stated)	inactive	–
CC(C)NC(=O)N1CC[C@@]2(CCCN(C(=O)c3cccc(F)c3)C2)C1	inactive	–
O=C(N/N=C/c1ccccn1)C12CC3CC(CC(C3)C1)C2	inactive	–
CCC(C)NCCOCCOc1ccc(Br)cc1C (configuration not stated)	14.6 µM (active)	–
COc1ccc(S(=O)(=O)Nc2ccc3cn[nH]c3c2)cc1[N+](=O)[O-]	inactive	–
OCC[C@H]1C[C@H](O)[C@@H](O)[C@]2(CCCCO2)O1	inactive	–
Cc1nc2sc(C)c(C)n2c(=O)c1S(=O)(=O)NCCc1ccc(Cl)cc1	inactive	–
COc1ccccc1NC1=NC2(CCCC2)N=C(N)N1	inactive	–
CCCCCCCC[n+]1cccc(C(=O)N2c3c(nc(N)[nH]c3=O)NC(C)C2C)c1 (configuration not stated)	inactive	–
COc1ccc(S(=O)(=O)N2CCC(C(=O)NCCC(=O)Nc3ccccc3OC)CC2)cc1	inactive	–
CC1CCN(S(=O)(=O)c2ccc3c(c2)n(C)c(=O)n3C)CC1	inactive	–
Cc1ccccc1NC(=O)c1cc2c([nH]c1=O)CC(C)(C)CC2=O	inactive	–
Cc1ccc(CSCC(=O)N(C)CC(=O)Nc2cccc(F)c2)cc1	inactive	–

SMILES	Potency	activity change, negative = growth inhibition
CCCCCc1c(Cc2ccccc2)ncn1CCc1ccccc1OC	2.59 µM (active)	–
C=C1C(=O)OC2C1CCC(C)=CCCC1(C)OC21 (configuration not stated)	1.64 µM (active)	–
CCOC(=O)c1ccc(NC(=O)Cn2cnc3cc(C)c(C)cc32)cc1	1.16 µM (active)	–
Cc1occc1C(=O)Nc1cccc(S(=O)(=O)N2CCOCC2)c1	inactive	–
Cc1ccccc1C(=O)O	inactive	–
CCOc1ccc(/C(O)=C2\C(=O)C(=O)N(c3ccc(OC)cc3)C2c2ccccc2[N+](=O)[O-])cc1 (configuration not stated)	inactive	–
CCc1nc2ccccc2c(C(=O)OC2CCCCC2=O)c1C (configuration not stated)	inactive	–
CCOc1ccc(NC(=O)CN(C)C(=O)c2c(C)noc2C)cc1OCC	inactive	–
COc1ccc(-c2nnc3n2CCCCC3)cc1	inactive	–
COc1ccc(C(=O)CSc2nnc(NC(=O)C3CC(=O)N(c4cccc(OC)c4)C3)s2)cc1 (configuration not stated)	inactive	–
O=C(Cn1c(=O)n(Cc2ccccc2)c(=O)c2sc3ccccc3c21)Nc1ccccc1F	inactive	–
COCC1CCCN(C(=O)c2ccc3oc(C(C)C)nc3c2)C1 (configuration not stated)	inactive	–
COc1ccc(OCc2n[nH]c(=S)n2N)cc1	18.4 µM (active)	–
COc1ccc(CN2CN(C(C)C)CSC2=S)cc1	2.91 µM (active)	–
Cc1ccc(-c2cc(C(=O)N/N=C/C=C/c3ccco3)c3ccccc3n2)cc1C	8.2 µM (active)	–
Cc1cc(C)n(CCNC(=O)CC2C(=O)NCCN2Cc2ccc(C)o2)n1 (configuration not stated)	inactive	–
Cc1ccc(C(=O)O/N=C(\N)c2ccccn2)cc1Cl	inactive	–
CNC(=O)C1CN(C(=O)c2cccc(S(=O)(=O)N3CCc4ccccc43)c2)c2ccccc2O1 (configuration not stated)	7.31 µM (active)	–
CCNC(=S)N1CCN(CCN=CC2=C(O)CC(C)(C)CC2=O)CC1	inactive	–
CSc1ncc(Sc2ccccc2)c(C(=O)O)n1	inactive	–
COc1ccc(-c2nc3n(c(=O)c2C#N)CCS3)c(OC)c1	inactive	–
COc1ccc2oc(N)c(C=O)c(=O)c2c1	inactive	–
